This note sets out measurements from the OligoGym collection.
Note: reference of the scale not given here.

In the first experiment the target is DMXL1. Nature of the experiment: pooled miR-30 sensor sort-seq; sequence = guide strand. As to conditions: shRNA.
The sequence TAAGTTAAAAGCATTGTGCATT gave a sensor-assay potency score (higher = more potent) of -0.306. With TTTCTGAACTTCCATCTGGAGA, the sensor-assay potency score (higher = more potent) was -0.95.

Sequence TTTTCTATAATTCTGAATCAGA displayed a sensor-assay potency score (higher = more potent) of -0.788. Same read-out and setting: the value for TTCATTTTCATTTAGACTCAGA was -0.406; that for TTGAACTCGTTCTTTACTGGAA was -0.246; that for TTCTACATTATACCAAACCTTC was -0.955. The same measure, in the same setting: with TTTAACACTATGACATACTGAT the figure was 0.376.

TTGACTGCTTTCACATTTGTTT came in with a sensor-assay potency score (higher = more potent) of -0.678. Same read-out and setting: the value for TTACACATTCTACTTTAGGCAA was -0.183. Same read-out and setting: the value for TTGTTTCTGAAAACACTGCTAT was 0.009.

TTTCATTAAATGAACTTGGGAA: the sensor-assay potency score (higher = more potent) was found to be 0.382. On to TAACATTTCCATAAGACGCTGC, for which the sensor-assay potency score (higher = more potent) turned out to be 0.508.

In turn, TAATTCTTGCTTTACCTCCAGG displayed a sensor-assay potency score (higher = more potent) of -0.447.

As to TTTCTATTAATGGTAGATCTGG, the sensor-assay potency score (higher = more potent) is -0.715. Same read-out and setting: the value for AAATAGTACATAATTGTCCCAT was 0.365.

Another experiment deals with DNAJA2. The experiment is described as above. As to conditions: shRNA.
The sequence AATTATGTTAGGAACTTCCGGT showed a sensor-assay potency score (higher = more potent) of -0.0625. Same read-out and setting: the value for TTGATAGTACTTCATATGCAAA was -1.43; that for TATTCCTTGGCTAACTTTCTGT was -0.171; that for TAGAGCTTCAACAAGTCCTATT was -0.658. Sequence TACCTCATGTTCTTTCTCCTGT yielded a sensor-assay potency score (higher = more potent) of 0.929.

On to TTTCTTTAAATTTGTCTCCTGC, for which the sensor-assay potency score (higher = more potent) turned out to be 0.759. The sequence TCGAGTGCTATCAAATTCCTGA registered a sensor-assay potency score (higher = more potent) of 0.237. Consider TATTTCACCACAATCTGACGTC, for which the sensor-assay potency score (higher = more potent) came to 0.583. In turn, TTCTTCAGCTCGTTCTCGCTGG showed a sensor-assay potency score (higher = more potent) of -0.323. Still for that read-out and setting: the value for TAGTTCAGAAAGCTTGTCTGGG was 0.299; that for TTCAAGAATCTTGACTTCTTTA was -0.418; that for TTTCATGCCTTTGTCTACGTGG was -0.148.

The next experiment has as its target DNAJB11. Described as above. As to conditions: shRNA.
TTCTTCACCATAAGTATCGTAC displayed a sensor-assay potency score (higher = more potent) of -0.183. On the same count and under the same terms, the value for TTCACCATAAGTATCGTACTGT was 0.409. Same read-out and setting: the value for TCTATTTCTACTTCCAGCGTTC was -0.287.

For the sequence TTTGTGTACAAATCATCTCCTC, the sensor-assay potency score (higher = more potent) is -0.115.

TCTTATAGAAATCTCGTCCGGC: the sensor-assay potency score (higher = more potent) worked out at 0.334. The same measure, in the same setting: the value for TTCGGAACCGTAAATCTCCAGG was -0.565; that for TCTTCCATAGCTTCGCTCCTGG was -0.0366. Turning to TTGTGTACAAATCATCTCCTCT, the sensor-assay potency score (higher = more potent) is -0.302.

TATACCTTCTGCACTGACCCTT displayed a sensor-assay potency score (higher = more potent) of 0.681. The same measure, in the same setting: the value for TTTGTTTCTAACTACTTCCACA was -0.721. As for TATTTCTGTCTTGCTGACGAGG, the sensor-assay potency score (higher = more potent) was -1.05.

In turn, TTCGTCGCAGACCACCTCCTGG showed a sensor-assay potency score (higher = more potent) of -1.23.
